Screens: PubChem BioAssay, National Center for Advancing Translational Sciences (NCATS)
A selection: hits, their analogues and other compounds. The true share with any hit is near 8%.
KB-V1 cytotox = KB-V1 MDR subline cytotoxicity. Potency, µM (series often up to 46.1 µM), usual class: cytotoxic. KB-V1 MDR cells viability, CellTiter-Glo, 72 h. hit rate 3.4% among 400,000; further: on the % scale 0 is the no-effect control and ±100 the full control effect; nearly all actives have a fitted effect of over 60% in size
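Cytotoxicity toward P-gp-expressing KB-V1 cells was determined as loss of CellTiter-Glo luminescence after 72 h at 37 degrees C. Compounds were tested in quantitative HTS format across a concentration range, with curves fitted to normalized data.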
MCF10A rereplic = induces DNA re-replication in MCF 10a normal breast cells. AID 624296. MCF 10A DNA re-replication, Hoechst nuclear intensity, 48 h. Potency, µM (highest dose often 46.1 µM), without a hit: top-dose activity, positive = re-replication, most hits filed as activators. hit rate 2.9% among 350,000; further: % of control where 0% means no effect; nearly all actives have a fitted effect of over 50% in size
HT1080 IDH1KD tx = toxicity to HT-1080 IDH1 knockdown cells (counter line); Potency, µM (doses to about 46.1 µM), inactives show at the highest dose activity, negative = toxicity, actives largely listed as cytotoxic; HT-1080 IDH1 knockdown viability, ATP luminescence, 48 h; hit rate 2% among 360,000; AID 686971;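 further: 0% = DMSO wells and -100% = cell-free medium wells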
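Cytotoxicity counter-line: IDH1KD HT-1080, 48 h, CellTiter-Glo. Curves classed by r2, magnitude and activity.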
KB-3-1 cytotox = kills parental KB-3-1 adenocarcinoma cells | KB-3-1 viability, CellTiter-Glo ATP luminescence, 72 h | Potency, µM (series often up to 46.1 µM), most hits filed as cytotoxic | hit rate 1.4% among 400,000; further: on the % scale 0 is the no-effect control and ±100 the full control effect; nearly all actives have a fitted effect of over 60% in size
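KB-3-1 cells, DMEM (no phenol red) + 10% FBS; compound by pin transfer, 72 h, 37 °C. Readout: CellTiter-Glo luminescence after 10 min. Data normalized, curve-fitted.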
SW480 rerep = DNA re-replication induction in SW480 cells; SW480 DNA re-replication, Hoechst DNA content imaging, 48 h; Potency, µM (top dose mostly 46.1 µM), without a hit: at the top dose re-replication activation, most hits filed as activators; hit rate 1.8% among 340,000; AID 624297; further: % of control where 0% means no effect; nearly all actives have a fitted effect of over 55% in size
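Image-based DNA-content assay: after two days of treatment, nuclei were labelled with the DNA dye Hoechst and imaged, and hits were compounds raising the count of nuclei showing high fluorescence intensity.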
HT1080NT lethal = kills 2HG-producing HT-1080-NT fibrosarcoma cells; hit rate 1.6% among 360,000; HT-1080-NT fibrosarcoma viability, CellTiter-Glo ATP luminescence, 48 h; Potency, µM (top dose mostly 46.1 µM), for inactives: at the highest dose activity, negative = less viability, usual class: cytotoxic; AID 686970;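 further: NT is the 2HG producing partner of a matched IDH1 knockdown line; 0% = DMSO-treated cells and -100% = media-only wells without cells; nearly all actives have a fitted effect of over 55% in size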
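Toxicity toward the 2HG-producing NT line was scored as %Activity, normalised to DMSO and no-cell wells, from CellTiter-Glo luminescence after 48 hours' treatment.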
Active calls of the source: *; i = inactive; ? = inconclusive; nt = no result shown; ! = repeats disagree; [ ] = another dose, or the depositor's remark. The call rests on the fitted dose curve; in most records, active means well fitted curve in the direction sought with a large enough effect; inconclusive means small, poorly fitted or top-dose-only effect, or another doubt; inactive means no such curve, though single readings can be large; an effect the other way counts as inactive or inconclusive. Potency means the concentration at half of the fitted maximal effect.

SMILES	KB-V1 cytotox	MCF10A rereplic	HT1080 IDH1KD tx	KB-3-1 cytotox	SW480 rerep	HT1080NT lethal
CCOC(=O)NC(=O)/C(C#N)=N\Nc1ccc(Cl)cc1	i	-2%	1%	i	2%	-1%
c1ccc(CNc2nc(N3CCN(Cc4ccccc4)CC3)nc3ccccc23)cc1	23µM*	7.3µM*	21µM*	?	?	?
CCc1cccc(C)c1NC(=O)CN1C(=O)C2(SCC(=O)N2c2cc(C)cc(C)c2)c2ccccc21 (stereo not drawn)	i	nt	nt	i	nt	nt
CCCCC[C@@H](/C=C/C1C(=O)C=C[C@H]1C/C=C\CCCC(=O)OC)OC(C)=O (stereo partly drawn)	?	18µM*	?	?	-22%[9.22 µM]	?
COc1ccc(Nc2nc(C(=O)NCc3ccco3)cs2)cc1	16µM*	2%	-7%	16µM*	-15%	-22%
CCOc1ccc(CCNC(=O)CSc2nnnn2C)cc1OCC	i	-8%	17%	i	1%	15%
COc1ccccc1-n1nnnc1SCC(=O)Nc1ccccn1	16µM*	10%	7%	i	0%	6%
COC(=O)/C(C#N)=C/c1c(N2CCN(c3ccc(OC)cc3)CC2)nc2c(C)cccn2c1=O	i	0%	-15%	i	-3%	-16%
COc1cccc(OC)c1-c1nn2c(-c3ccccc3Cl)nnc2s1	9.2µM*	0%	-9%	i	-9%	-2%
CN(C)c1ccc(/C=C2\C=Nc3ccccc32)cc1	i	nt	nt	i	nt	nt
COc1ccc(-c2cc(-c3ccco3)[nH]c(=O)c2C#N)cc1	i	13%	0%	i	9%	6%
Clc1cccc(-c2nc(NCCCN3CCOCC3)c3ccccc3n2)c1	i	-1%	?	i	16%	21µM*
Cc1nc2ccccn2c1-c1csc(Nc2ccc(C(=O)O)cc2)n1	?	12µM*	3.3µM*	?	12µM*	2.1µM*
CC(=O)Oc1ccccc1C(=O)C=Cc1cccc([N+](=O)[O-])c1	5.8µM*	5.8µM*	16µM*	15µM*	?	?
Cc1cccc(N2CCN(C(=S)Nc3ccc4nc(N5CCN(C)CC5)cc(C)c4c3)CC2)c1C	?	0%	1%	?	-3%	-10%
CCOc1ccc(CNC(=O)CCS(=O)(=O)c2cc3c4c(c2)CCN4C(=O)CC3)cc1	i	nt	nt	i	nt	nt
CC(C)CN(C(=O)COC(=O)C12CC3CC(CC(C3)C1)C2)c1c(N)n(Cc2ccccc2)c(=O)[nH]c1=O	i	-21%	?	?	4.1µM*	?
Cc1ccc(C(=O)c2oc3ccccc3c2N)cc1	i	10µM*	-24%	i	?	?
CC(=O)Nc1ccc(C)cc1-c1nc2ccccc2n(CC(=O)Nc2cc(Cl)ccc2C)c1=O	i	nt	nt	i	nt	nt
O=C(CSc1nc(C2CC2)nc2ccccc12)N1CCCCC1	i	28%	-18%	i	15%	-15%
Cc1ccc(NC2=CC(=O)CC(c3ccccc3)C2)cc1 (stereo not drawn)	?	8.2µM*	2.9µM*	?	21µM*	2.9µM*
CCC(C)NC(=O)Cn1c(=O)n(CC2CCC(C(=O)NC)CC2)c(=O)c2sccc21 (stereo not drawn)	?	nt	nt	i	nt	nt
CCOc1ccc(CCNC(=O)CSc2nn(-c3ccc(C)c(Cl)c3)c(=S)s2)cc1OCC	6.5µM*	?	13%	i	-1%	9%
COc1cc(OC)c(NC(=O)N2CCSc3ccccc32)cc1Cl	i	nt	nt	i	nt	nt
Cc1ccc(S(=O)(=O)N(C)c2ccc(C(=O)N3CCN(Cc4ccc5c(c4)OCO5)CC3)cc2)cc1	1.6µM*	?	?	12µM*	7%	?
SMILES	KB-V1 cytotox	MCF10A rereplic	HT1080 IDH1KD tx	KB-3-1 cytotox	SW480 rerep	HT1080NT lethal
COC(=O)NCCOc1nc(N(C)C)nc(N(C)C)n1	i	25%	15%	i	-4%	18%
COc1ccc(C2CC(=O)c3cc(-c4nc(-c5cccc([N+](=O)[O-])c5)cs4)c(=O)n(-c4ccc(C)c(C)c4)c3C2)cc1 (stereo not drawn)	i	nt	nt	i	nt	nt
Cc1ccc2nc(Cl)c3cc(C(=O)N(CCN(C)C)Cc4ccco4)sc3c2c1	?	16µM*	23µM*	?	?	?
CC1=C(CO)C(=O)OC([C@@H](C)C2CC[C@H]3C4C[C@H]5O[C@]56[C@@H](O)C=CC(=O)[C@]6(C)C4CC[C@]23C)C1 (stereo partly drawn)	13µM*	2.3µM*	18µM*	?	?	21µM*
COC(=O)c1ccc(Cl)c(NC(=O)C2CCN(S(=O)(=O)Cc3ccccc3)CC2)c1	i	nt	nt	i	nt	nt
COC(=O)C1=C[C@@H](C(=O)OC)C2C3=C(C(=O)C24CCCCC4)[C@H](C)n2c(=O)n(-c4ccccc4)c(=O)n2[C@@H]3C1 (stereo partly drawn)	i	1%	1%	i	-55%[9.22 µM]	1%
COc1ccc(CN2CCc3c(c(=O)n4ncc(C(=O)N5CCN(c6ccc(F)cc6)CC5)c4n3C)C2)cc1	i	nt	nt	?	nt	nt
COCc1nn2cc(-c3ccc(C)cc3)nc2s1	i	nt	nt	i	nt	nt
COc1cc(N(C)C)c(OC)cc1/C=C/c1ccnc2ccccc12	i	nt	nt	i	nt	nt
CCSc1ncc(Cl)c(C(=O)N2CCN(c3ccccc3OC)CC2)n1	3.7µM*	nt	nt	6.5µM*	nt	nt
Cc1ccc(C2Nc3cc(C)c(C)cc3-n3c(-c4ccccc4)c4c(=O)n(C)c(=O)n(C)c4c32)o1 (stereo not drawn)	?	nt	nt	i	nt	nt
Cc1ccc2nc(-c3cc(NC(=O)/C=C/c4ccccc4)ccc3Cl)oc2c1	i	nt	nt	i	nt	nt
CN(C)c1ccc(NS(=O)(=O)c2ccc(Cl)cc2)cc1	i	1%	-9%	i	21µM*	-5%
COc1ccc(OC)c(-c2cc(-c3cccnc3)nc(N)c2C#N)c1	2.6µM*	12µM*	1.5µM*	2.1µM*	6.5µM*	1.8µM*
COc1ccccc1C1CC(c2c(-c3ccccc3)c3cc(Cl)ccc3[nH]c2=O)=NN1S(C)(=O)=O (stereo not drawn)	?	?	?	?	?	26µM*
Cc1cc2oc(=O)cc(CN(C)Cc3ccccc3F)c2cc1Cl	i	16%	8%	i	7%	5%
CC1CCCCN1C(=O)CSc1n[nH]c(-c2ccccc2Cl)n1 (stereo not drawn)	i	nt	nt	i	nt	nt
Cc1cccc(CN2CCc3c([nH]c4ccccc34)C2CC(C)C)n1 (stereo not drawn)	i	18µM*	?	i	?	-14%
c1ccc(N2CCN(c3nc4cc5c(cc4s3)OCCO5)CC2)cc1	2.6µM*	0%	2%	?	-4%	6%
Cc1cc(C)cc(NC(=O)CN2C(=O)c3ccccc3Sc3ccc(C(=O)N4CCCC4)cc32)c1	i	nt	nt	i	nt	nt
COc1ccc(C(=O)CC(Nc2ccc([N+](=O)[O-])cc2)c2ccc(OC)cc2)cc1 (stereo not drawn)	10µM*	?	?	i	-2%	-9%
